Sampled rows, rich in hits. Any-hit rate of the full collection: about 11%.
USP28 inh: inhibitors of human USP28 deubiquitinase; 47,000 compounds, 3% hits; purified USP28, Ub-rhodamine cleavage fluorescence, 30 min; inhibition, % at 25 µM; Ubiquitin carboxyl-terminal hydrolase 28 (Homo sapiens), Q96RU2
USP17 block: inhibitors of human USP17 deubiquitinase; Ubiquitin carboxyl-terminal hydrolase 17-like protein 5 (Homo sapiens), A8MUK1; purified USP17, Ub-rhodamine cleavage fluorescence, 3 h; inhibition, % at 50 µM; 47,000 compounds, 6.5% hits
USP30 block: inhibitors of human USP30 deubiquitinase; Ubiquitin carboxyl-terminal hydrolase 30 (Homo sapiens), Q70CQ3; purified USP30, Ub-rhodamine cleavage fluorescence; inhibition, % at 25 µM; 47,000 compounds, 5.3% hits; AID 1645860, 2021
Target sequence (Q70CQ3 whole entry, looked up): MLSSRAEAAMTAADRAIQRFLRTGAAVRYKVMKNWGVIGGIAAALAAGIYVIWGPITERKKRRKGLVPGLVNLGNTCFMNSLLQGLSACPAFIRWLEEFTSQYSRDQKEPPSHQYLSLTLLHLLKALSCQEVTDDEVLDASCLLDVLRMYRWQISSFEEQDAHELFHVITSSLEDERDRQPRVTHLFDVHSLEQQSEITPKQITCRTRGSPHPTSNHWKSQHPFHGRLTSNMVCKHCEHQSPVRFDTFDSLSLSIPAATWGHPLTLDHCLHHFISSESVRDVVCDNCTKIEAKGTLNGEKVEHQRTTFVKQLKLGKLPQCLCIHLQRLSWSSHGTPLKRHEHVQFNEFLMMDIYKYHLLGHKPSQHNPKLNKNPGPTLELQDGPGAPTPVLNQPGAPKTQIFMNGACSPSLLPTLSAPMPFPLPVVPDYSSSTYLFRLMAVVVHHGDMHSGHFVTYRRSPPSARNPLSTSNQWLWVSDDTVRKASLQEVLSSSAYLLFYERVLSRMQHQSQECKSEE
The depositor's hits bear a star; i = inactive; x = not tested or not shown. Rule as the data show it: active = inhibition above about 30%; inactive = the rest.

SMILES	USP28 inh	USP17 block	USP30 block
N[C@@H]1C[C@@H](Oc2cccc(F)c2)[C@H](O)[C@H]1N1CCc2ccccc2C1	3.1	-20.2	8.8
Cc1ccc(C)c(C(=O)COC(=O)c2ccccc2NS(=O)(=O)c2ccc3c(c2)OCCO3)c1	-2.6	-18.6	-20.7
N#Cc1cccc(NC(=O)COC(=O)c2n[nH]c3ccccc23)c1	8.0	47.5*	-119.8
COc1c2nc3ccccc3oc-2cc(=O)c1OC	6.6	70.9*	-12.9
CCC1CCCCN1CC(=O)Nc1ccc2c(c1)OCCO2 (stereo not drawn)	1.1	3.4	-11.6
COc1ccc2[nH]c(C(=O)NC(C)CCc3ccccc3)cc2c1 (stereo not drawn)	-6.4	5.0	4.3
Cc1nn(C)cc1C(=O)N1CCN(Cc2ccccc2)C(C(N)=O)C1 (stereo not drawn)	11.3	-0.2	19.3
Cc1ccc2nc(CCc3ccc(NS(=O)(=O)c4cccc(Cl)c4C)cc3)[nH]c2c1	52.0*	10.3	4.7
CN(c1cccc(Cl)c1)S(=O)(=O)c1cccc(C(=O)OCC(=O)N(Cc2ccccc2)C(C)(C)C)c1	5.3	0.0	6.0
CCN1C(=O)COC[C@@H]1[C@H](O)c1ccc(NC(=O)c2ccc(C#N)cc2)cc1	-9.6	5.1	4.3
O=C(c1cc(-c2ccncc2)n[nH]1)N1CCN(C(=O)C2CCCCC2)CC1	-2.3	1.8	9.8
O=C(CN1C(=O)CC(c2ccccc2)=Nc2ccccc21)NCc1ccccc1Cl	-7.5	3.2	2.4
Cc1ccc2[nH]cc(S(=O)(=O)c3cc(Cl)cc(Cl)c3)c(=O)c2c1	-3.0	47.8*	-33.3
c1ccc(-c2noc(N3CCN(Cc4ccc5c(c4)OCO5)CC3)n2)cc1	-5.3	-10.2	0.1
Cc1ccc(S(=O)(=O)NCC(=O)OC(C(=O)Nc2cc(C)ccc2C)c2ccccc2)cc1 (stereo not drawn)	9.0	50.8*	46.8*
Cc1nc(SCc2ccc(Cl)cc2Cl)c2oc3ccccc3c2n1	10.3	18.1	24.5
Cn1c(=O)c2c(nc(CN3CCOCC3)n2CCc2ccccc2)n(C)c1=O	1.4	3.4	31.6*
Cc1ccc2nc(SCc3noc(CCC(=O)Nc4ccc(Cl)cc4F)n3)[nH]c2c1	21.1	2.6	3.9
Cc1c(Cl)ccc2c(=O)c3c([nH]c12)CCN(CC(=O)NCc1ccc2c(c1)OCO2)C3	31.8*	48.8*	-51.3
COc1ccc(-c2nc(Cn3nnc(C(=O)Nc4ccc(C)c(C)c4)c3N)c(C)o2)cc1	-1.8	79.8*	7.6
COc1ccc(NC(=O)CCc2c(C)c3c(C)nn(-c4ccccc4)c3n(C)c2=O)cc1OC	7.9	16.5	2.6
Cc1ccccc1CSc1ccc2nnc(-c3ccncc3)n2n1	-4.7	16.9	6.6
O=C(c1ccco1)N1CCN(c2nnnn2-c2ccccc2)CC1	10.9	13.6	27.9
Cc1cccc(C(=O)N2CCc3cc(-c4csc(NC(=O)CNc5ccccc5)n4)ccc32)c1	-10.8	31.1*	-40.3
Cc1cccc(CO[C@H]2CN(C(=O)C3CC=CC3)[C@@H]3CCCO[C@H]23)n1	-12.7	-28.5	-29.9
SMILES	USP28 inh	USP17 block	USP30 block
COc1cccc(Cc2nsc(N3CCCC(C(=O)O)C3)n2)c1 (stereo not drawn)	13.4	12.8	24.8
N#Cc1ccc(-c2ccc(OCC(=O)Nc3ccc4c(c3)OCO4)cc2)cc1	3.7	55.5*	28.6
CC1(C(=O)NC2CCCCCC2)Cc2ccccc2C(=O)N1CCN1CCCCCC1 (stereo not drawn)	-24.4	0.1	-137.5
Cc1noc(-c2ccc(=O)n(Cc3cccc(C(F)(F)F)c3)c2)n1	4.1	-1.3	-7.7
CC1(C(=O)NCc2ccc3c(c2)OCO3)Oc2cccnc2NC1=O (stereo not drawn)	-0.7	0.8	2.8
O=C(NC1CCCC1)c1cccc(-c2cnc(NC3CCCCC3)nc2)c1	-4.9	x	3.2
O=C(CN1C(=O)C(c2ccccc2)Oc2cccnc21)NCCCN1CCCCCC1 (stereo not drawn)	-15.2	40.9*	-61.1
Cc1ccc(Cn2cnc3c(nnn3-c3cccc(F)c3)c2=O)cc1	9.3	47.0*	17.7
O=C(NCc1cc(F)cc(F)c1)c1csc(C(=O)N2CCCC2)n1	10.9	10.1	19.7
Cc1ccnc(Nc2ccc(N3CCN(C(=O)c4ncccn4)CC3)nn2)c1	-15.3	-26.8	-23.6
O=C(Nc1ccc(Br)cc1F)c1cc(S(=O)(=O)NCCc2ccccc2)ccc1F	3.3	5.3	36.0*
Cc1ccc2cc(CCNC(=O)c3ccccc3Br)c(=O)[nH]c2c1	2.1	47.9*	-13.7
COc1ccc(-c2ccnc(SCc3cccc([N+](=O)[O-])c3)n2)cc1	6.0	1.2	10.0
Cc1noc(-c2ccc(-n3cnc(C(=O)NCc4ccccc4)c3)nc2)n1	6.5	20.9	30.4*
CCNc1cc(N2CCCC(CCC(=O)N3CCN(C(=O)OCC)CC3)C2)ncn1 (stereo not drawn)	4.0	-7.0	-10.1
COc1ccc(NC(=O)COc2cccc3c2CCN(Cc2cccnc2)C3=O)c(OC)c1	10.9	7.8	-0.2
COc1ccc(CN2CCN3Cc4ccccc4N(C(C)C)CC3C2)cc1 (stereo not drawn)	-124.7	-119.7	i
Cc1cc(C)n(-c2nc3c(c(=O)n2CC(=O)N2CCOCC2)CCCC3)n1	16.1	5.6	-0.8
CC[C@H](C)[C@H](NC(=O)[C@H]([C@@H](C)CC)N(C)C(C)=O)C(=O)N[C@H](C(=O)N[C@@H](CC(C)C)C(=O)C1(C)CO1)[C@@H](C)O (stereo partly drawn)	43.1*	42.7*	22.2
Cc1cccc(N2CCN(CC(=O)N3CCc4ccccc43)CC2)c1C	-5.4	3.5	-1.6
COc1cc(N)c(Cl)cc1C(=O)OCC(=O)NCc1ccc2c(c1)OCO2	0.5	4.5	-23.0
COCCNC(=O)c1cnn2c(C)cc(C)nc12	6.5	11.2	13.0
CN(C)S(=O)(=O)c1cccc(NC(=O)c2cc(F)cc(F)c2)c1	18.9	12.6	24.5
O=C(NCc1ccc2c(c1)OCO2)c1[nH]nc2c1COc1ccccc1-2	31.1*	60.1*	39.5*
CC(C)Cc1nc2oc3c(N(C)CCO)ncnc3c2c2c1CCC2	40.5*	-1.8	90.8*
SMILES	USP28 inh	USP17 block	USP30 block
CCc1ccc(OCC(=O)Nc2cccc(-c3nc4ccccc4s3)c2)cc1	-3.2	-7.1	36.4*
CC(=O)c1ccc(N2C(=O)[C@H]3Cc4c([nH]c5ccccc45)CN3C2=O)cc1	6.9	44.4*	10.2
Cc1ccc(NC(=O)N2CC(C(=O)NC3CCCC3)C3(CCOCC3)C2)cc1 (stereo not drawn)	-9.2	-1.9	-1.3
O=C(NCc1ccc(F)cc1)c1cc(-n2cnnn2)ccc1Cl	30.2*	66.5*	30.2*
COc1ccc(NC(=O)c2cc(-c3cccnc3)n[nH]2)cc1Cl	90.9*	44.2*	93.6*
O=C(COc1ccc(F)cc1Cl)NCCCn1ccc2ccccc21	12.2	10.6	19.3
Cc1ccc(-c2c(C(=O)Nc3ccc(S(N)(=O)=O)cc3)oc(=O)c3ccccc23)cc1	-4.5	56.6*	23.2
Clc1ccc(Cc2cnc(Nc3ccccc3)s2)cc1Cl	16.4	-13.7	-11.2
Cc1nc2nc(CN(C(=O)COc3ccccc3)c3ccccc3)nn2c(C)c1Cl	9.2	4.3	36.4*

Screening results: PubChem, Buhrlage Lab, Dana-Farber Cancer Institute and Novartis Institutes for BioMedical Research (Cambridge, Mass)
